Assay results as given in PubChem BioAssay (EPA / NIEHS).
Records with an inconclusive call do not appear. Activity calls are given as the source filed them. Rule for the calls: active = hit-call score of the fitted dose curve at least 0.9, where 1 is the maximum; inconclusive = response in the unintended direction; inactive = score below 0.9.

These molecules were tested against Estrogen receptor (Homo sapiens) (UniProt P03372) (assay: NVS_NR_hER: NovaScreen (NVS) Nuclear Receptor Binding Assay for human Estrogen Receptor (ER) (AID 2283348)).
Protocol: NVS_NR_hER is a biochemical, single-readout assay that uses extracted gene-proteins from MCF7 in a cell-free assay. Measurements were taken 18 hours after chemical dosing in a 96-well plate.NVS_NR_hER is one of one assay component(s) measured or calculated from the NVS_NR_hER assay. It is designed to make measurements of radioligand binding, a form of binding reporter, as detected with scintillation counting signals by Lysate-based radiodetection technology.Data from the assay component NVS_NR_hER was analyzed into 1 assay endpoint. This assay endpoint, NVS_NR_hER, was analyzed in the positive analysis fitting direction relative to DMSO as the negative control and baseline of activity. Using a type of binding reporter, loss-of-signal activity can be used to understand changes in the binding as they relate to the gene ESR1. Furthermore, this assay endpoint can be referred to as a primary readout, because the performed assay has only produced 1 assay endpoint. To generalize the intended target to other relatable targets, this assay endpoint is annotated to the nuclear receptor intended target family, where the subfamily is steroidal.
Binding assays used specific radioligands (tritiated, iodinated) with non-radioactive competitive displacement ligands in agonist or antagonist protocols (as indicated) and various reference compounds and inhibitors to titrate specific binding to receptors and transporters. Most enzyme assays (CYPs, kinases, phosphatases, proteases, HDACs) used recombinant protein and specific substrates (fluorescence mostly, some colorimetric and radioactive) and inhibitors, followed by a biochemical separation of substrate and product. All assays for the biochemical HTS were initially run in duplicate at a single concentration (10 uM for CYP450 assays and 25 uM for all others). […] Each assay was run with positive and negative controls, and concurrent controls on every plate. The follow-up (secondary) screen tested active chemical-pairs in concentration series, as well as a few additional assays not tested in the primary screen, some selected negative inactives, and several cases re-run in the concentration series for confirmatory purposes.

Estrogen receptor (Homo sapiens), sequence (P03372 whole entry, looked up): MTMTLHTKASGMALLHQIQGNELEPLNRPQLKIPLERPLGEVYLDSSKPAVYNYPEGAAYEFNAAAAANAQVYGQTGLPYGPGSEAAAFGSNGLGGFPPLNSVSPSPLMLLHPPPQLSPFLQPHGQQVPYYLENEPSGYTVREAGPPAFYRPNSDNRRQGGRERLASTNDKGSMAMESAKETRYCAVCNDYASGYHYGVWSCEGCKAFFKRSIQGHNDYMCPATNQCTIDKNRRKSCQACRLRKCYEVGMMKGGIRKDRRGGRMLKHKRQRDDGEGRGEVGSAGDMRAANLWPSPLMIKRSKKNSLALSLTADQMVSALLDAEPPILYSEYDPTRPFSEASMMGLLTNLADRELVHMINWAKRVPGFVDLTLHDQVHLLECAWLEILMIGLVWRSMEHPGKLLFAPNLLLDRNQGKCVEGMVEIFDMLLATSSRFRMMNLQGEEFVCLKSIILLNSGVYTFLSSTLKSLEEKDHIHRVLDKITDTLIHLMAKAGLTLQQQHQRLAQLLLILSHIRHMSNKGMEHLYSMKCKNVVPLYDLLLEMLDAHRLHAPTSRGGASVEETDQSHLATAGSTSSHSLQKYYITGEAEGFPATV

| SMILES | outcome | AC50 |
| --- | --- | --- |
| COC(=O)c1ccc(O)cc1 | inactive | – |
| Nc1ccc2c(c1)C(=O)c1ccccc1C2=O | inactive | – |
| O=C(O)Cc1ccccc1Nc1c(Cl)cccc1Cl | inactive | – |
| C[Si]1(C)O[Si](C)(C)O[Si](C)(C)O[Si](C)(C)O1 | inactive | – |
| CCCCCCC(=O)OCC | inactive | – |
| Cc1cccc(Nc2cc(Cl)nc(SCC(=O)O)n2)c1C | inactive | – |
| CCOc1ccc2c(c1)C(C)=CC(C)(C)N2 | – | 39.2 µM (active) |
| CCCCCCCCCCCCCCCCCC(=O)O | – | 17.2 µM (active) |
| COc1cc(C=O)ccc1O | – | 38.6 µM (active) |
| CC(=O)C(C)=CC1C(C)=CCCC1(C)C (stereo not given) | inactive | – |
| Cc1nc(-c2ccc3c(c2)CCN(CCC2CCC(NC(=O)/C=C/c4ccc(F)cc4)CC2)CC3)no1 (stereo not given) | inactive | – |
| Cc1oc(-c2ccccc2)nc1CCOc1cccc2c1ccn2CCC(=O)O | inactive | – |
| CC=Cc1ccc(O)c(OC)c1 | inactive | – |
| CCOC(=O)CCC(=O)OCC | inactive | – |
| CCCc1cc(=O)[nH]c(=S)[nH]1 | – | 11.2 µM (active) |
| COc1ccc(S(=O)(=O)N2C(=O)[C@@](c3ccccc3OC)(N3C[C@H](O)C[C@H]3C(=O)N(C)C)c3cc(Cl)ccc32)c(OC)c1 | inactive | – |
| C[C@]12C=CC(=O)C=C1CC[C@@H]1[C@@H]2C(=O)C[C@@]2(C)[C@H]1CC[C@]2(O)C(=O)CO | inactive | – |
| CCCCC(CC)COC(=O)CC(C(=O)OCC(CC)CCCC)S(=O)(=O)O (stereo not given) | inactive | – |
| O=c1c(O)c(-c2ccc(O)c(O)c2)oc2cc(O)cc(O)c12 | inactive | – |
| CC1=C(/C=C/C(C)=C/C=C/C(C)=C/CO)C(C)(C)CCC1 | inactive | – |
| C=CCc1ccc(O)c(OC)c1 | inactive | – |
| C=CCOC(=O)c1ccccc1C(=O)OCC=C | – | 41.4 µM (active) |
| Oc1ccc2c(c1)OC[C@@H](N1CCC(O)(c3ccc(F)cc3)CC1)[C@H]2O | inactive | – |
| COc1ccc2c(c1)c(CC(=O)O)c(C)n2C(=O)c1ccc(Cl)cc1 | inactive | – |
| CC(C)(C)c1cc(O)c(C(C)(C)C)cc1O | inactive | – |
